# Compound activity from PubChem BioAssay.
# Compounds with a hit are over-represented: about 1% of the library has one in this group of screens.
# WRN inhibitor = WRN helicase (human) inhibition. Q14191. hit rate 0.46% among 360,000. Potency, µM (highest dose often 114 µM), for inactives: at the top dose activity change, negative = inhibition, actives largely listed as inhibitors. WRN helicase unwinding, fluorescent forked duplex, kinetic; further: nearly all actives have a fitted effect of over 55% in size
#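 Kinetic red-fluorescence monitoring (525/598 nm) tracks WRN helicase activity after 100 nM fluorophore-quencher forked duplex and 2 mM ATP are added to 20 nM enzyme pretreated 15 min at room temperature with compound.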
# L3MBTL1 block = inhibitors of human L3MBTL1. Potency, µM (highest dose often 57.1 µM), inactives show top-dose activity, negative = inhibition, actives largely listed as inhibitors. AlphaScreen L3MBTL1–H3K9me1 peptide binding. hit rate 0.66% among 230,000; further: nearly all actives have a fitted effect of over 60% in size
#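 Read-out is AlphaScreen signal from streptavidin donor and nickel chelate acceptor beads (10 ug/mL final each) bridging L3MBTL1 (50 nM) and biotinylated K9-monomethylated H3(1-15) peptide (75 nM), after 30 min compound exposure at room temperature.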
# RECQ1 inh = blocks DNA unwinding by human RECQ1. hit rate 0.54% among 240,000. RECQ1 DNA unwinding, red fluorescence kinetic read. Potency, µM (titrated, usually from 57.3 µM), without a hit: top-dose activity, negative = inhibition, actives largely listed as inhibitors;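 further: plate controls were vehicle for no effect and no enzyme for full effect; nearly all actives have a fitted effect of over 30% in size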
#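 50 nM RECQ1T1 preincubated 15 min with compound in Tris pH 8.0 buffer with MgCl2, DTT, Tween-20 and 2.5 ug/ml poly(dI-dC); started with 200 nM TAMRA/BHQ-2 forked duplex and 2 mM ATP. Unwinding read as fluorescence (525/598 nm), two reads 2 h apart.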
# FEN1 inhibitor = human FEN1 inhibition | P39748 | Recombinant FEN1 flap cleavage, fluorescence, 15 min | Potency, µM (top dose mostly 114 µM), for inactives: at the top dose activity change, negative = inhibition, actives largely listed as inhibitors | hit rate 0.35% among 390,000 | AID 588795; further: nearly all actives have a fitted effect of over 65% in size
#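 Quantitative HTS format: each compound was titrated, incubated with 10 nM nuclease for 15 min at room temperature, then challenged with flap substrate at 50 nM final. Signal change over 15 min gave concentration–effect curves.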
# APEX1 inh = inhibitors of human APE1 endonuclease | Potency, µM (top dose mostly 65.8 µM), inactives show top-dose activity change, negative = inhibition, hits mostly inhibitors | recombinant APE1, TAMRA/BHQ-2 abasic DNA cleavage fluorescence | hit rate 0.35% among 350,000;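 further: plate controls were vehicle for no effect and reference inhibitor for full effect; nearly all actives have a fitted effect of over 55% in size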
#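 0.75 nM APE1 + cpd, 15 min RT; start w/ 50 nM TAMRA/BHQ-2 THF-abasic dsDNA; kinetic fluor 525/598 nm ×3 reads @60 s; Δ(read3−read1); normalized to DMSO and NSC13755 control wells.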
# BLM helicase inh = blocks DNA unwinding by human BLM helicase; hit rate 0.2% among 350,000; Potency, µM (highest dose often 56.1 µM), for the others: at the top dose activity change, negative = inhibition, most hits filed as inhibitors; P54132; recombinant BLM DNA unwinding, fluorescence dequenching;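 further: plate controls were vehicle for no effect and no enzyme for full effect; nearly all actives have a fitted effect of over 35% in size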
# * hit, by the source's call; i = inactive; ? = inconclusive; · = no result shown; [ ] = remark or other dose. The call rests on the fitted dose curve; in most records, active means well fitted curve in the direction sought with a large enough effect; inconclusive means small, poorly fitted or top-dose-only effect, or another doubt; inactive means no such curve, though single readings can be large; an effect the other way counts as inactive or inconclusive. Unless noted, on the % scale 0 is the no-effect control and ±100 the full control effect; potency means the concentration at half of the fitted maximal effect.
SMILES,WRN inhibitor,L3MBTL1 block,RECQ1 inh,FEN1 inhibitor,APEX1 inh,BLM helicase inh
O=C1COc2cc(S(=O)(=O)NCc3ccco3)c(Cl)cc2N1,·,31.6µM*,·,-17.7%,-20.2%,-12.0%
COc1cc2cncc(Cc3ccccc3)c2cc1O,-7.5%,·,·,5.1%,·,·
CC(C)(C)c1ccc(S(=O)(=O)c2cnc(SCC(=O)Nc3ccc(F)c(Cl)c3)[nH]c2=O)cc1,·,·,·,50.1µM*,·,-16.5%
CC[n+]1c(/C=C/c2ccc(N(C)C)cc2)ccc2ccccc21,?,?,6.8%,50.1µM*,3.8%,?
Cc1cc2c(SCC(=O)Nc3cccc(O)c3)ncnc2s1,?,·,·,44.7µM*,·,·
COc1ccc(S(=O)(=O)n2nc(OC(C)=O)cc2N)cc1,-11.0%[11.6 µM],10.0%,-10.1%,44.7µM*,1.3%,0.0%
O=C(O)COc1ccccc1/C=N/NC(=O)c1cc(-c2ccccc2)nc2ccccc12,-19.9%,·,27.9%,-1.1%,14.1%,-2.2%
O=C(c1cccc(F)c1)N1CCC2(CC1)CN(c1cccc(-c3ccccc3)c1)C2,·,·,-0.2%,·,7.8%,-10.5%
Cc1ccc(C)c(OCCCN2CCCC2)c1,5.7%,?,-5.7%,2.2%,1.8%,4.2%
Nc1nnc(CC(=O)N/N=C/c2cc([N+](=O)[O-])cc(Br)c2O)s1,56.2µM*,?,?,-31.5%,-6.6%,-6.4%
Nc1ccc(O)c(C(=O)O)c1,·,·,7.08µM*,·,7.08µM*,-12.9%
COc1ccc(C2NC(=S)N3C(c4ccc(OC)cc4)NC(=S)N23)cc1 (stereo not given),89.1µM*,·,-9.2%,22.0%,4.9%,-0.3%
COc1ccc(C2=NN(C(=O)CCCC(=O)O)C(c3cn(-c4ccccc4)nc3-c3ccccc3)C2)cc1 (stereo not given),0.299µM*,·,-0.2%,-8.5%,-4.9%,-0.8%
CCn1cc(C(=O)O)c(=O)c2cc(F)c(N3CCN(S(=O)(=O)c4ccc(Br)cc4)CC3)cc21,·,4.7%,i,·,-5.9%,-0.8%
O=C(O)C1Nc2c(C(=O)N3CCOCC3)cccc2C2C=CCC12 (stereo not given),56.2µM*,3.55µM*,-16.9%,?,?,-2.0%
COc1ccc(N=Cc2cc(Cc3ccccc3Cl)cc([N+](=O)[O-])c2O)cc1OC,1.9%,·,-3.1%,-26.3%,-1.8%,-0.9%
CCN(CC)c1ccc(NC(=O)Nc2ccc(C(C)=O)cc2)cc1,-2.3%,-1.1%,0.4%,-1.9%,0.5%,-3.6%
C#Cc1ccc([C@@H]2C=C(C(=O)OCC=C)O[C@H](OCC)[C@H]2CCCO)cc1,-1.5%,49.8%,-14.5%,5.2%,-0.3%,3.6%
CC(C)(C)n1ncc2c(=O)n(Cc3cccc(OC(F)(F)F)c3)cnc21,·,·,·,-0.8%,-4.0%,·
N#Cc1ccc(Nc2nn3c(=O)c4ccccc4nc3s2)cc1,·,·,·,·,-39.3%,·
Cc1cc(C(=O)O)ccc1-n1c(C)cc(C=C2C(=O)c3ccccc3C2=O)c1C,-18.5%[11.6 µM],?,-15.4%,-18.2%,?,-9.1%
COc1cc(C2Nc3cccc4cccc(c34)N2)cc(OC)c1O,-11.2%[11.6 µM],22.4µM*,-19.0%,-14.6%,0.9%,-12.5%
CCOC(=O)CC[C@H](NC(=O)Cn1cnc2c(NCc3ccccc3)ncnc21)C(=O)OCC,-10.2%,4.5%,·,13.3%,-3.0%,·
O=C(C1CC(=O)N(c2ccc(F)c(Cl)c2)C1)N1CCOCC1 (stereo not given),4.5%,·,·,·,·,·
COc1ccc(N2CCN(C(=O)c3c(C)oc4ncn(CC(C)C)c(=O)c34)CC2)cc1,·,·,·,17.1%,·,-0.2%
CCOc1cc2c(C#N)c(N3CCCCC3)nc(N)c2c(N)n1,-23.0%,·,-0.5%,-19.7%,-5.6%,28.2µM*
